Our source for the Potency and activity change, negative = inhibition values is PubChem BioAssay (Tox21).

The target of assay [1] is Acetylcholinesterase (Homo sapiens) (UniProt P22303). The assay is described as follows: Acetylcholinesterase (AChE) small molecule antagonists: fluorescence cell-based qHTS assay (AID 1347398; calls by dose curve; further: nearly all actives have a fitted effect of over 50% in size). The note with it: Potency: AChE activity. The procedure, abridged:
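Cellular AChE activity read as thiocholine from acetylthiocholine hydrolysis, detected by Thiolite Green fluorescence at 490/520 nm after 40 min at room temperature. Compounds were pre-incubated 30 min at 37 C on adherent SH-SY5Y cells.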
In general terms: qHTS replaces the single test concentration by a dilution series.

The target is the same in assay [2]. Description: Acetylcholinesterase (AChE) small molecule antagonists: enzyme-based qHTS assay with human liver microsomes (AID 1347399; calls by dose curve; further: nearly all actives have a fitted effect of over 60% in size). The note with it: Potency: qHTS inhibition. The procedure, abridged: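 Recombinant human AChE (50 mU/mL in the enzyme mix) and human liver microsomes (0.25 mg/mL final) were preincubated with compound and NADPH (0.25 mg/mL final) for 30 min at 37 C. Acetylthiocholine/DTNB was then added; thiocholine was read colorimetrically after 10 min at room temperature.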

The target of assay [3] is Cytochrome P450 2D6 (Homo sapiens) (UniProt P10635). The assay is described as follows: Cytochrome P450 Family 2 Subfamily D Member 6 (CYP2D6) small molecule antagonists: luciferase reporter qHTS assay (AID 1671196). Further: nearly all actives have a fitted effect of over 50% in size. On activity change, negative = inhibition: series mostly up to about 120 µM. The procedure, abridged: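 Luminogenic proluciferin substrate, CYP2D6 enzyme; 10 min RT preincubation with compound, NADPH regeneration system added, 1 h RT. Stop/detection reagent, 20 min RT, luminescence read (RLU). Signal proportional to CYP activity.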

For assay [4], the target named is Cytochrome P450 2C19 (Homo sapiens) (UniProt P33261). The assay is described as follows: Cytochrome P450 Family 2 Subfamily C Member 19 (CYP2C19) small molecule antagonists: luciferase reporter qHTS assay (AID 1671197). Further: nearly all actives have a fitted effect of over 65% in size. On activity change, negative = inhibition: series mostly up to about 120 µM. The procedure, abridged:
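Inhibition of CYP2C19 was scored from loss of luminescence in a P450-Glo proluciferin substrate assay, NADPH-started and run 1 h at 37C, with ketoconazole as positive control.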
(In general: A reporter such as luciferase makes a cellular process visible.)

The target in assay [5] is Cytochrome P450 2C9 (Homo sapiens) (UniProt P11712). The assay is described as follows: Cytochrome P450 Family 2 Subfamily C Member 9 (CYP2C9) small molecule antagonists: luciferase reporter qHTS assay (AID 1671198). Further: nearly all actives have a fitted effect of over 50% in size. On activity change, negative = inhibition: series mostly up to about 120 µM. The procedure, abridged:
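Enzyme-substrate mix preincubated with compound 10 min at room temperature; reaction started with NADPH regeneration solution, 1 h 37C. Luminescent luciferin product read after 20 min detection reagent.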

The target of assay [6] is Cytochrome P450 1A2 (Homo sapiens) (UniProt P05177). The assay is described as follows: Cytochrome P450 Family 1 Subfamily A Member 2 (CYP1A2) small molecule antagonists: luciferase reporter qHTS assay (AID 1671199). Further: nearly all actives have a fitted effect of over 50% in size. On activity change, negative = inhibition: series mostly up to about 120 µM. In outline:
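Luminescence readout (relative luminescence units) after luciferin detection reagent, 20 min RT. Preceded by 1 h room-temperature CYP1A2 reaction with NADPH regeneration solution following 10 min compound preincubation with enzyme and proluciferin substrate. Furafylline positive control.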

Assay [7] has as its target Voltage-gated inwardly rectifying potassium channel KCNH2 (Homo sapiens) (UniProt Q12809). Description: Human Ether-a-go-go-Related Gene (hERG) channel small molecule antagonists: fluorescence cell-based qHTS assay (AID 1671200). Further: nearly all actives have a fitted effect of over 50% in size. On activity change, negative = inhibition: series mostly up to about 77 µM. The procedure, abridged: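 Thallium flux as potassium surrogate: FluxOR II dye loaded 1 h at room temperature into hERG-expressing U2OS cells, then stimulus buffer added after 10 min. Kinetic 480 nm excitation/540 nm emission read, 2 min.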

In assay [8] the target is Cytochrome P450 3A4 (Homo sapiens) (UniProt P08684). Description: Cytochrome P450 Family 3 Subfamily A Member 4 (CYP3A4) small molecule antagonists: luciferase reporter qHTS assay (AID 1671201). Further: nearly all actives have a fitted effect of over 50% in size. On activity change, negative = inhibition: series mostly up to about 120 µM. The procedure, abridged:
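Recombinant human CYP3A4 converts a proluciferin substrate to luciferin over 1 h at room temperature after NADPH regeneration solution is added (compound preincubated 10 min); detection reagent stops reaction, luminescence read 20 min later as relative units.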

A number with no mark means an inactive call. Records with an inconclusive call do not appear. Calls of active or inactive are those of the source. Unless noted, the call rests on the fitted dose curve; in most records, active means well fitted curve in the direction sought with a large enough effect in the repeat runs; inconclusive means weak or mixed curves; inactive means no such curve, though single readings can be large; an effect the other way counts as inactive or inconclusive.
On the % scale 0 is the no-effect control and ±100 the full control effect; potency means the concentration at half of the fitted maximal effect.

Sequence of Voltage-gated inwardly rectifying potassium channel KCNH2 (Homo sapiens) (Q12809 whole entry, looked up): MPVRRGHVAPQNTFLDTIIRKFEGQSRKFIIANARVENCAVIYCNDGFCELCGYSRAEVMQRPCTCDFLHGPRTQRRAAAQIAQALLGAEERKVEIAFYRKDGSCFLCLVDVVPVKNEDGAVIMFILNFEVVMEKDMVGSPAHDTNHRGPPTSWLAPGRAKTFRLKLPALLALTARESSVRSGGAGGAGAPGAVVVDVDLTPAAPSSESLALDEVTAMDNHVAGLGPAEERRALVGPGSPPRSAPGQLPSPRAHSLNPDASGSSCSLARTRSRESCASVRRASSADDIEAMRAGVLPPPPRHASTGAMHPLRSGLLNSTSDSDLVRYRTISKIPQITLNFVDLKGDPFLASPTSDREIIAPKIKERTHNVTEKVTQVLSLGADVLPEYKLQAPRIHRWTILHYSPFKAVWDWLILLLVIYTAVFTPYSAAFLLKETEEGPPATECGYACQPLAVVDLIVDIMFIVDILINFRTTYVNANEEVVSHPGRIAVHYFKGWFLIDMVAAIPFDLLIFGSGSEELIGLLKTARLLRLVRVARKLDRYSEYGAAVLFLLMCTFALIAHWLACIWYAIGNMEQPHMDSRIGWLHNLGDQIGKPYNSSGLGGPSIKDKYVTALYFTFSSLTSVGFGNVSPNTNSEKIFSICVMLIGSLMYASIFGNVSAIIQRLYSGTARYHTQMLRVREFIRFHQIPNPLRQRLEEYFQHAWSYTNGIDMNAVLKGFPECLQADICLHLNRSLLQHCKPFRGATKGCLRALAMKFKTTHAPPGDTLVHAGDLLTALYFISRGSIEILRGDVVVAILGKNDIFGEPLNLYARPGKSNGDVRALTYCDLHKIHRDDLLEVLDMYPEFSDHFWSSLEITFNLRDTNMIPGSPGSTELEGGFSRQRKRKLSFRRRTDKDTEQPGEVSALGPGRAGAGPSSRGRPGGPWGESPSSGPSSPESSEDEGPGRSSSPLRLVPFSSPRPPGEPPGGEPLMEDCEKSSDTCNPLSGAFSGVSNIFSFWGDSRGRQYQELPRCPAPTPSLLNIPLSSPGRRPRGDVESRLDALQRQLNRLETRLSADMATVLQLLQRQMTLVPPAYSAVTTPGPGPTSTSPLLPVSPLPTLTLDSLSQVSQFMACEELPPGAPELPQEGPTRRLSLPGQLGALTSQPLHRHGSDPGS
Sequence of Cytochrome P450 3A4 (Homo sapiens) (P08684 whole entry, looked up): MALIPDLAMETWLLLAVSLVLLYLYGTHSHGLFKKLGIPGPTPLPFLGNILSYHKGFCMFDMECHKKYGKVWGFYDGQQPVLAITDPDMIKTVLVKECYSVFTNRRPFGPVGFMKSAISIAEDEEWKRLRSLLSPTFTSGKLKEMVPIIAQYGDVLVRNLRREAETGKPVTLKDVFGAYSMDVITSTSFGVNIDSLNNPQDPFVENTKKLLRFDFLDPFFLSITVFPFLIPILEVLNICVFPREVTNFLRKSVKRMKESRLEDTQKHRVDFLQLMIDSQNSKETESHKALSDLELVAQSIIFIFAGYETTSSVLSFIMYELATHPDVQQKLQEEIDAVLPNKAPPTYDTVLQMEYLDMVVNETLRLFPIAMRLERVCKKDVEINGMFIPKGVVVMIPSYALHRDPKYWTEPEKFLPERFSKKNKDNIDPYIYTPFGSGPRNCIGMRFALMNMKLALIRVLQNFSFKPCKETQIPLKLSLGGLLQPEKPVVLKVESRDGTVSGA
Sequence of Cytochrome P450 2C9 (Homo sapiens) (P11712 whole entry, looked up): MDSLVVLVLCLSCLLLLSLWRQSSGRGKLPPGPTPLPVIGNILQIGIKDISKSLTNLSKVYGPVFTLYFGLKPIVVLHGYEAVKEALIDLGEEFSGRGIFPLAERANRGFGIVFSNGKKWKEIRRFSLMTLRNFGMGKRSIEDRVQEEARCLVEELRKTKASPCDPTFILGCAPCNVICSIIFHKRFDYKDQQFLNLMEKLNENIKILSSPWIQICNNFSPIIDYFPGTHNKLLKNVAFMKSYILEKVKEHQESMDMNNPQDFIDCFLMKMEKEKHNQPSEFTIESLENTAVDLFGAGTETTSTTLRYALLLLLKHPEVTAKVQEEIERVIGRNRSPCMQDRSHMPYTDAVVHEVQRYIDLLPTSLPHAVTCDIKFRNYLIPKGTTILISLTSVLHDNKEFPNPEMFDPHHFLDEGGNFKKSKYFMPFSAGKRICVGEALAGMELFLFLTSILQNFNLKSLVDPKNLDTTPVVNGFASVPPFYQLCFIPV
Sequence of Cytochrome P450 2C19 (Homo sapiens) (P33261 whole entry, looked up): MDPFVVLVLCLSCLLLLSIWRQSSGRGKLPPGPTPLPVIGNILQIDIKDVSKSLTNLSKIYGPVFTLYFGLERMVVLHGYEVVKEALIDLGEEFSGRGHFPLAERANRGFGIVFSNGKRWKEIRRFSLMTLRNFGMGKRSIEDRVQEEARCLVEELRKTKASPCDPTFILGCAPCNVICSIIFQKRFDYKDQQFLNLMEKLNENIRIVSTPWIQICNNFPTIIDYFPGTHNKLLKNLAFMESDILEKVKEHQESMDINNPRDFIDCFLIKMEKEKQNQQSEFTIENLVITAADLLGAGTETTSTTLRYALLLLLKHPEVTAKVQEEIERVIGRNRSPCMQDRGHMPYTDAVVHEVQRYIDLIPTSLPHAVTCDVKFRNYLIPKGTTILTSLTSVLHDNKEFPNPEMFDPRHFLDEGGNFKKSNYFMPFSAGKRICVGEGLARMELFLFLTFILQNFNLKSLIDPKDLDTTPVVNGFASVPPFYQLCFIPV
Sequence of Cytochrome P450 1A2 (Homo sapiens) (P05177 whole entry, looked up): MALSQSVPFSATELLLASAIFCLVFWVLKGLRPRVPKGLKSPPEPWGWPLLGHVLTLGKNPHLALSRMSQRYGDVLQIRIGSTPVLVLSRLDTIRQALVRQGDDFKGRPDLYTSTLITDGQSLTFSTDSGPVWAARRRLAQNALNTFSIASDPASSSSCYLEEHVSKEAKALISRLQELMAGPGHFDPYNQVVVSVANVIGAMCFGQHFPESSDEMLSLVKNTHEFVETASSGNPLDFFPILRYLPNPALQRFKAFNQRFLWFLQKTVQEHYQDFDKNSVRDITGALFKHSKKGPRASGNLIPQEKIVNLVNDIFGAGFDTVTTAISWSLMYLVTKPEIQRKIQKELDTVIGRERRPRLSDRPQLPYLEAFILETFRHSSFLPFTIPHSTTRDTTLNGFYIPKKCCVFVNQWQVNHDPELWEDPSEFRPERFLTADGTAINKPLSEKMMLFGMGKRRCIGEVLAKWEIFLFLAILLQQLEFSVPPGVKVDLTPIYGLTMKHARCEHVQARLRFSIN
Sequence of Cytochrome P450 2D6 (Homo sapiens) (P10635 whole entry, looked up): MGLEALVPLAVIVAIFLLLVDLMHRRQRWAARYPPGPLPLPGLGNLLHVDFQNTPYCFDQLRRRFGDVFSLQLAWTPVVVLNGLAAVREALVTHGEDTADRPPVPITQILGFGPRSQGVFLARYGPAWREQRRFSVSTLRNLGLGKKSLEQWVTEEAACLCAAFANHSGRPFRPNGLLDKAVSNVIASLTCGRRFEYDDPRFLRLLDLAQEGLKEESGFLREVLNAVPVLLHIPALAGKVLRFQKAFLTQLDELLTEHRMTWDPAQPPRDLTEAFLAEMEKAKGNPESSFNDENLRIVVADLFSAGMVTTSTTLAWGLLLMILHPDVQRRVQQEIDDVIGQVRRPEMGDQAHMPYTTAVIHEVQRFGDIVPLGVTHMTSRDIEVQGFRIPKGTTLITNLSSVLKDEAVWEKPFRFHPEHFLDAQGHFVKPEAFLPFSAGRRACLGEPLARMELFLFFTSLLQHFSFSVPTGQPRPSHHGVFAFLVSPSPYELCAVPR
Sequence of Acetylcholinesterase (Homo sapiens) (P22303 whole entry, looked up): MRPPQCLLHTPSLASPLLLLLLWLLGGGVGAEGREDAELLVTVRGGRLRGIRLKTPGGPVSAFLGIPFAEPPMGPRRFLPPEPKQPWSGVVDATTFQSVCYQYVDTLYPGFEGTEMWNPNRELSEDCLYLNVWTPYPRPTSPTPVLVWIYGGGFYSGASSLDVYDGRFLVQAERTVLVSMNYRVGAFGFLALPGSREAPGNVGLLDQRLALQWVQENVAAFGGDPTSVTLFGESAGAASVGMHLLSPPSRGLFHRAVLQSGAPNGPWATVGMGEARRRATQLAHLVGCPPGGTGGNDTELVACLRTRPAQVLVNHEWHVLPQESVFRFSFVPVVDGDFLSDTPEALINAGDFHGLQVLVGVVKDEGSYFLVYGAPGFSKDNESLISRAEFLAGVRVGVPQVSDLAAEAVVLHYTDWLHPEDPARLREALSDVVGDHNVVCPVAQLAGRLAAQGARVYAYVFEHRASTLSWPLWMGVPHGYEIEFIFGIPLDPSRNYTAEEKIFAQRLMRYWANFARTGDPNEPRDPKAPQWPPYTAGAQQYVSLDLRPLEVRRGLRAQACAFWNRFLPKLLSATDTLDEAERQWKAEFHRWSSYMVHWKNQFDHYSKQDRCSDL

Regarding `CCOP(=S)(OCC)SCSP(=S)(OCC)OCC`, the Potency is 35.6 µM (active) in assay [1]; 17.8 µM (active) in assay [2]; 35.6 µM (active) in assay [3]; 0.399 µM (active) in assay [4]; 0.796 µM (active) in assay [5]; 15.9 µM (active) in assay [6]. Moreover, the Potency in assay [8] was 1.26 µM (active). The Potency result in assay [7] was “inactive”.

Consider `CC1COC2(c3ccccc3Cl)c3cc(Cl)ccc3NC(=O)CN12` (stereo unspecified), for which the Potency result in assay [1], in assay [2] and in assay [6] was “inactive” throughout. Further, the results for the Potency in assay [3], in assay [4] and in assay [5] were 15.5 µM (active), 4.36 µM (active) and 27.5 µM (active), respectively.

Consider `N#Cc1ccncc1`, for which the Potency entry in assay [1], in assay [2], in assay [3], in assay [4], in assay [5] and in assay [6] was “inactive” each time. Besides, the Potency entry in assay [8] was “inactive”.

Turning to `CC(Cl)(Cl)[N+](=O)[O-]`, the Potency result in assay [1], in assay [2], in assay [3], in assay [4], in assay [5] and in assay [6] was “inactive” in each case. Besides, the Potency entry in assay [7] and in assay [8] was “inactive” in each case.

On to `CC(=O)C(Cl)Cl`, for which the Potency result in assay [1], in assay [2], in assay [3], in assay [4], in assay [5] and in assay [6] was “inactive” in each case. The Potency result in assay [8] is “inactive”.

Regarding `O=C1OC(=O)C2C1C1(Cl)C(Cl)=C(Cl)C2(Cl)C1(Cl)Cl` (stereo unspecified), the Potency entry in assay [1], in assay [2], in assay [3], in assay [4], in assay [5] and in assay [6] was “inactive” each time. The Potency entry in assay [7] and in assay [8] was “inactive” throughout.

In the case of `COc1cccc2c1cc([N+](=O)[O-])c1c(C(=O)O)cc3c(c12)OCO3`, the Potency result in assay [1], in assay [2], in assay [3] and in assay [7] was “inactive” each time. Moreover, the Potency in assay [4] was 79.6 µM (active); in assay [5], 28.3 µM (active); in assay [6], 39.9 µM (active); in assay [8], 22.4 µM (active).

On to `CCC(=O)C(CCN(C)C)(c1ccccc1)c1ccccc1`, for which the Potency result in assay [1] and in assay [2] was “inactive” in each case. Further, the Potency in assay [3] was 5.49 µM (active); in assay [4], 11 µM (active).

As for `OC(Cn1cncn1)(c1ccc(F)cc1)c1ccccc1F` (stereo unspecified), the Potency entry in assay [1] and in assay [2] was “inactive” throughout. Further, the Potency is 35.6 µM (active) in assay [3]; 2 µM (active) in assay [4]; 0.796 µM (active) in assay [5]; 31.7 µM (active) in assay [6]; 0.224 µM (active) in assay [8].

For `CC1=C(C(=O)O)N2C(=O)[C@@H](N)[C@H]2SC1`, the activity change, negative = inhibition in assay [1] is 0.138% [at 23.8 µM]; in assay [2] it was 2.02% [at 23.6 µM]; in assay [3], -15.2% [at 23.6 µM]; in assay [4], -10.3% [at 23.6 µM]; in assay [5], 5.86% [at 23.6 µM]; in assay [6], 13% [at 23.6 µM]. Moreover, the activity change, negative = inhibition in assay [7] was 3.94% [at 15.8 µM]; in assay [8], 11.3% [at 23.6 µM].

On to `NC(=O)c1cc([N+](=O)[O-])cc([N+](=O)[O-])c1`, for which the Potency entry in assay [1], in assay [2], in assay [3], in assay [4], in assay [5] and in assay [6] was “inactive” throughout. In addition, the Potency result in assay [7] and in assay [8] was “inactive” in each case.

In the case of `O=[N+]([O-])c1cc(Cl)c(Cl)c(Cl)c1`, the Potency result in assay [1], in assay [2], in assay [3], in assay [4], in assay [5] and in assay [7] was “inactive” in each case. The Potency result in assay [8] is “inactive”. Also, the Potency in assay [6] was 11.1 µM (active).

For `CCOP(=S)(OCC)Oc1ncn(-c2ccccc2)n1`, the Potency is 35.6 µM (active) in assay [1]; 3.17 µM (active) in assay [2]; 1 µM (active) in assay [4]; 0.502 µM (active) in assay [5]; 1.78 µM (active) in assay [6]; 2.52 µM (active) in assay [8]. Also, the Potency result in assay [3] and in assay [7] was “inactive” throughout.

For the compound `COCC(=O)N(c1c(C)cccc1C)N1CCOC1=O`, the Potency result in assay [1], in assay [2], in assay [3], in assay [5], in assay [6] and in assay [7] was “inactive” each time. The Potency result in assay [8] is “inactive”. The Potency in assay [4] is 79.6 µM (active).

In the case of `CC1(C(=O)Nc2ccc(O)c(Cl)c2Cl)CCCCC1`, the Potency result in assay [1], in assay [2] and in assay [7] was “inactive” each time. Besides, the Potency was 71 µM (active) in assay [3], 11.2 µM (active) in assay [4] and 35.6 µM (active) in assay [5].

Take `CC(=O)CC(c1ccc(Cl)cc1)c1c(O)c2ccccc2oc1=O` (stereo unspecified): the Potency result in assay [1], in assay [2], in assay [3], in assay [4], in assay [6] and in assay [7] was “inactive” in each case. Further, in assay [8], the Potency entry is “inactive”. The Potency in assay [5] was 11.8 µM (active).

With `CC(=O)[C@H]1CC[C@H]2[C@@H]3CC[C@H]4C[C@H](O)CC[C@]4(C)[C@H]3C(=O)C[C@]12C`, the Potency entry in assay [1] and in assay [2] was “inactive” each time.

In the case of `CC(C)(C)NCC(O)c1cc(Cl)c(N)c(Cl)c1` (stereo unspecified), the Potency result in assay [1], in assay [2], in assay [4], in assay [5], in assay [6] and in assay [7] was “inactive” in each case. In assay [8], the Potency entry was “inactive”. Further, the Potency in assay [3] is 15.5 µM (active).

In the case of `OCCSCSCCO`, the Potency result in assay [1], in assay [2], in assay [3], in assay [4], in assay [5] and in assay [6] was “inactive” throughout. Also, the Potency entry in assay [7] and in assay [8] was “inactive” each time.

In the case of `CC(C=O)Cc1ccc2c(c1)OCO2` (stereo unspecified), the Potency entry in assay [1] and in assay [2] was “inactive” each time. The Potency in assay [3] was 63.3 µM (active); in assay [4] it was 20 µM (active); in assay [5], 15.9 µM (active); in assay [6], 6.33 µM (active); in assay [8], 11.2 µM (active).

On to `CC(C)(C)OC(=O)c1ncn2c1[C@@H]1CCCN1C(=O)c1c(Br)cccc1-2`, for which the Potency result in assay [1], in assay [2], in assay [3], in assay [4], in assay [6] and in assay [7] was “inactive” in each case. Moreover, the Potency in assay [5] was 7.76 µM (active).

With `CCC(=O)c1ccccc1`, the Potency entry in assay [1], in assay [2], in assay [3], in assay [4], in assay [5] and in assay [6] was “inactive” each time. The Potency entry in assay [7] and in assay [8] was “inactive” throughout.

Consider `CN1C(=S)CN=C(c2ccccc2)c2cc(Cl)ccc21`, for which the Potency result in assay [1], in assay [2], in assay [3] and in assay [7] was “inactive” in each case. In addition, the Potency was 21.9 µM (active) in assay [4] and 17.4 µM (active) in assay [5].

For the compound `C=C(C)[C@@H]1CC=C(C=O)CC1`, the Potency result in assay [1], in assay [2], in assay [3], in assay [6] and in assay [7] was “inactive” each time. The Potency was 63.3 µM (active) in assay [4], 71 µM (active) in assay [5] and 35.6 µM (active) in assay [8].

Consider `C=CCC1=C(C)[C@@H](OC(=O)[C@@H]2[C@@H](C=C(C)C)C2(C)C)CC1=O`, for which the Potency result in assay [1] and in assay [2] was “inactive” each time. Moreover, the Potency in assay [3] was 35.6 µM (active); in assay [4] it was 6.33 µM (active); in assay [5] it was 12.6 µM (active); in assay [6] it was 28.3 µM (active); in assay [7], 21.9 µM (active).

For the compound `CCS(=O)(=O)CCSP(=O)(OC)OC`, the Potency result in assay [1], in assay [2], in assay [3], in assay [4], in assay [5] and in assay [6] was “inactive” each time. In addition, the Potency result in assay [7] and in assay [8] was “inactive” in each case.
